Results as given in PubChem BioAssay (NCATS).
Where “and” joins values, the source holds several entries; their conditions need not be identical. Equal values may be shown once. Inconclusive results are not listed. Entries that show only a call come without a potency. A structure can be active in one record and inactive in another. Calls of active or inactive are those of the source. Calls follow the shape of the dose curve; as a rule, active = well fitted curve in the direction sought with a large enough effect; inconclusive = small, poorly fitted or top-dose-only effect, or another doubt; inactive = no such curve, though single readings can be large; an effect the other way counts as inactive or inconclusive.

Experiments:
HEK293 = experiment: Cytotoxic Profiling of Annotated Libraries Using Quantitative High-Throughput Screening (AID 1296008); conditions: Five cell lines viability, CellTiter-Glo ATP luminescence, 48-72 h; max response: stronger effect = lower value; also: nearly all actives have a fitted effect of over 60% in size; also: potency is read from the fitted curve at half-maximal effect
Summary of the method: (§1)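 Cytotoxicity was measured as CellTiter-Glo ATP luminescence, read after 10 min at room temperature. Compound treatment of the cells lasted 48 or 72 hr at 37 degrees Celsius in a qHTS format.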

HaCat [1] = experiment: as above; conditions: Five cell lines viability, CellTiter-Glo ATP luminescence, 48-72 h; max response: stronger effect = lower value
Summary of the method: as §1

KB-3-1 = experiment: as above; conditions: Five cell lines viability, CellTiter-Glo ATP luminescence, 48-72 h; max response: stronger effect = lower value
Summary of the method: as §1

NIH3T3 [2] = experiment: as above; conditions: Five cell lines viability, CellTiter-Glo ATP luminescence, 48-72 h; max response: stronger effect = lower value
Summary of the method: as §1

HACAT [3] = experiment: qHTS assay to identify novel small-molecules to repurpose for Merkel cell carcinoma treatment (AID 1296009); conditions: MCC and control cell lines, CellTiter-Glo viability, 72 h; at 44.8 µM (top of the series) unless noted; also: nearly all actives have a fitted effect of over 60% in size; also: potency is read from the fitted curve at half-maximal effect
Summary of the method: (§2)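 Cell viability, measured as CellTiter-Glo luminescence, was normalized between DMSO and no-cell wells. The cells had been exposed to 8- or 11-point compound dilutions for 72 hr at 37 degree celsius.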

MCC-13 = experiment: as above; conditions: MCC and control cell lines, CellTiter-Glo viability, 72 h; series mostly up to 46 µM
Summary of the method: as §2

MCC-26 = experiment: as above; conditions: MCC and control cell lines, CellTiter-Glo viability, 72 h; series mostly up to 46 µM
Summary of the method: as §2

MKL-1 = experiment: as above; conditions: MCC and control cell lines, CellTiter-Glo viability, 72 h; series mostly up to 46 µM
Summary of the method: as §2

NIH3T3 [4] = experiment: as above; conditions: MCC and control cell lines, CellTiter-Glo viability, 72 h; at 44.8 µM (top of the series) unless noted
Summary of the method: as §2

C33A = experiment: Primary qHTS to identify gynecologic anti-cancer compounds using libraries of approved drugs and bioactive compounds (AID 1345084); conditions: Gynecologic cancer cell panel viability, ATPlite luminescence, 48 h; series mostly up to 57.5 µM; also: nearly all actives have a fitted effect of over 55% in size
Summary of the method: (§3)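 Five-concentration response, 48 h; readout is ATP-driven luciferase luminescence.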

CAOV3 = experiment: as above; conditions: Gynecologic cancer cell panel viability, ATPlite luminescence, 48 h; series mostly up to 57.5 µM
Summary of the method: as §3

CASKI = experiment: as above; conditions: Gynecologic cancer cell panel viability, ATPlite luminescence, 48 h; series mostly up to 57.5 µM
Summary of the method: as §3

Es-2 = experiment: as above; conditions: Gynecologic cancer cell panel viability, ATPlite luminescence, 48 h; series mostly up to 57.5 µM
Summary of the method: as §3

HeLa = experiment: as above; conditions: Gynecologic cancer cell panel viability, ATPlite luminescence, 48 h; series mostly up to 57.5 µM
Summary of the method: as §3

Hek293T [5] = experiment: as above; conditions: Gynecologic cancer cell panel viability, ATPlite luminescence, 48 h, control line for the selectivity index; series mostly up to 57.5 µM
Summary of the method: as §3

JEG-3 = experiment: as above; conditions: Gynecologic cancer cell panel viability, ATPlite luminescence, 48 h; series mostly up to 57.5 µM
Summary of the method: as §3

MKL-2 = experiment: qHTS assay to identify novel small-molecules to repurpose for Merkel cell carcinoma treatment (AID 1296009); conditions: MCC and control cell lines, CellTiter-Glo viability, 72 h; series mostly up to 46 µM; also: nearly all actives have a fitted effect of over 60% in size; also: potency is read from the fitted curve at half-maximal effect
Summary of the method: as §2

UISO = experiment: as above; conditions: MCC and control cell lines, CellTiter-Glo viability, 72 h; series mostly up to 46 µM
Summary of the method: as §2

WaGa = experiment: as above; conditions: MCC and control cell lines, CellTiter-Glo viability, 72 h; series mostly up to 46 µM
Summary of the method: as §2

HEK293T [6] = experiment: as above; conditions: MCC and control cell lines, CellTiter-Glo viability, 72 h; at 44.8 µM (top of the series)
Summary of the method: as §2

CNC(=O)c1ccc(C)c(-n2c(C)cc(OCc3ccc(F)cc3F)c(Br)c2=O)c1
Potency (HEK293): 11.6 µM (active)
max response (HaCat [1]): -14.3% (inactive)
outcome (HaCat [1]): inactive
max response (KB-3-1): -4.9% (inactive)
max response (NIH3T3 [2]): 2.56% (inactive)
outcome (NIH3T3 [2]): inactive
outcome (HACAT [3]): inactive
Potency (MCC-13): inactive
Potency (MCC-26): inactive
Potency (MKL-1): inactive
outcome (NIH3T3 [4]): inactive
Potency (C33A): inactive
Potency (CAOV3): inactive
Potency (CASKI): inactive
Potency (Es-2): inactive
Potency (HeLa): inactive
Potency (Hek293T [5]): inactive
Potency (JEG-3): inactive

Cn1cnc2c(F)c(Nc3ccc(Br)cc3Cl)c(C(=O)NOCCO)cc21
Potency (HEK293): 1.32 µM (active)
max response (HEK293): -14.9% (inactive)
Potency (HaCat [1]): 1.48 µM (active)
Potency (KB-3-1): 9.35 µM (active)
max response (KB-3-1): -17.4% (inactive) and -1.76% (inactive)
Potency (NIH3T3 [2]): 4.18 µM (active)
Potency (MKL-1): inactive
Potency (MKL-2): inactive
Potency (UISO): inactive
Potency (WaGa): inactive
Potency (C33A): inactive
Potency (CAOV3): inactive
Potency (CASKI): inactive
Potency (HeLa): inactive
Potency (Hek293T [5]): inactive
Potency (JEG-3): inactive

OC(CCN1CCCCC1)(c1ccccc1)C1CC2C=CC1C2 (stereo not given)
outcome (HEK293): inactive
max response (HaCat [1]): -0.0685% (inactive)
outcome (HaCat [1]): inactive
max response (KB-3-1): -2.63% (inactive) and -12.8% (inactive)
outcome (KB-3-1): inactive
outcome (NIH3T3 [2]): inactive
outcome (HACAT [3]): inactive
outcome (HEK293T [6]): inactive
Potency (MCC-13): inactive
Potency (MKL-1): inactive
Potency (MKL-2): inactive
outcome (NIH3T3 [4]): inactive
Potency (UISO): inactive
Potency (WaGa): inactive
Potency (C33A): inactive
Potency (CAOV3): inactive
Potency (CASKI): inactive
Potency (Es-2): inactive
Potency (HeLa): inactive
Potency (Hek293T [5]): inactive
Potency (JEG-3): inactive

Cc1c(C)c2c(c(C)c1O)CCC(C)(COc1ccc(CC3SC(=O)NC3=O)cc1)O2 (stereo not given)
max response (HEK293): -17% (inactive)
outcome (HEK293): inactive
outcome (HaCat [1]): inactive
max response (KB-3-1): -2.71% (inactive) and -9.42% (inactive)
max response (NIH3T3 [2]): -1.07% (inactive)
outcome (NIH3T3 [2]): inactive
outcome (HACAT [3]): inactive
outcome (HEK293T [6]): inactive
Potency (MCC-13): inactive
Potency (MCC-26): inactive
Potency (MKL-1): inactive
Potency (MKL-2): inactive
outcome (NIH3T3 [4]): inactive
Potency (WaGa): 16.8 µM (active) and inactive
Potency (C33A): inactive
Potency (CAOV3): inactive
Potency (CASKI): inactive
Potency (Es-2): inactive
Potency (HeLa): inactive
Potency (Hek293T [5]): inactive
Potency (JEG-3): inactive

C[C@H](NC(=O)Cc1cc(F)cc(F)c1)C(=O)N[C@@H]1C(=O)N(C)c2ccccc2-c2ccccc21
max response (HEK293): -10.7% (inactive)
max response (HaCat [1]): -1.56% (inactive)
outcome (HaCat [1]): inactive
max response (KB-3-1): 1.83% (inactive)
outcome (KB-3-1): inactive
max response (NIH3T3 [2]): -12.2% (inactive) and -1.62% (inactive)
outcome (HACAT [3]): inactive
Potency (MCC-13): inactive
Potency (MKL-1): inactive
Potency (UISO): inactive
Potency (C33A): inactive
Potency (CAOV3): inactive
Potency (CASKI): inactive
Potency (Es-2): inactive
Potency (HeLa): inactive
Potency (Hek293T [5]): inactive
Potency (JEG-3): inactive

Cc1[nH]c(=O)c(C#N)cc1-c1ccncc1
max response (HEK293): -9.35% (inactive)
outcome (HEK293): inactive
max response (HaCat [1]): 4.3% (inactive) and 4.05% (inactive) and -9.78% (inactive)
max response (KB-3-1): 6.66% (inactive) and -5.96% (inactive) and -18.3% (inactive)
max response (NIH3T3 [2]): 0.936% (inactive)
outcome (NIH3T3 [2]): inactive
outcome (HEK293T [6]): inactive
Potency (MCC-13): inactive
Potency (MCC-26): inactive
Potency (MKL-1): inactive
Potency (MKL-2): inactive
outcome (NIH3T3 [4]): inactive
Potency (UISO): inactive
Potency (WaGa): inactive
Potency (C33A): inactive
Potency (CAOV3): inactive
Potency (CASKI): inactive
Potency (Es-2): inactive
Potency (HeLa): inactive
Potency (Hek293T [5]): inactive
Potency (JEG-3): inactive

NC(N)=NC(=O)c1nc(Cl)c(N)nc1N
max response (HEK293): -13.2% (inactive) and 2.01% (inactive)
max response (HaCat [1]): -3.73% (inactive)
outcome (HaCat [1]): inactive
outcome (KB-3-1): inactive
max response (NIH3T3 [2]): -0.651% (inactive)
outcome (NIH3T3 [2]): inactive
outcome (HACAT [3]): inactive
Potency (MCC-13): inactive
Potency (MCC-26): inactive
Potency (MKL-1): inactive
Potency (MKL-2): inactive
outcome (NIH3T3 [4]): inactive
Potency (UISO): inactive
Potency (WaGa): inactive and 29.9 µM (active)
Potency (C33A): inactive
Potency (CAOV3): inactive
Potency (CASKI): inactive
Potency (Es-2): inactive
Potency (HeLa): inactive
Potency (Hek293T [5]): inactive
Potency (JEG-3): inactive

CCc1ccc(CCOc2ccc(CC3SC(=O)NC3=O)cc2)nc1 (stereo not given)
max response (HEK293): -6.03% (inactive)
outcome (HEK293): inactive
outcome (HaCat [1]): inactive
max response (KB-3-1): -8.26% (inactive) and 7.14% (inactive)
max response (NIH3T3 [2]): 0.801% (inactive)
outcome (NIH3T3 [2]): inactive
outcome (HACAT [3]): inactive
outcome (HEK293T [6]): inactive
Potency (MCC-13): inactive
Potency (MCC-26): inactive
Potency (MKL-1): inactive
Potency (MKL-2): inactive
outcome (NIH3T3 [4]): inactive
Potency (UISO): inactive
Potency (WaGa): inactive
Potency (C33A): inactive
Potency (CAOV3): inactive
Potency (CASKI): inactive
Potency (Es-2): inactive
Potency (HeLa): inactive
Potency (Hek293T [5]): inactive
Potency (JEG-3): inactive

CC(=O)Oc1ccccc1C(=O)O
max response (HEK293): 1.6% (inactive)
outcome (HEK293): inactive
outcome (HaCat [1]): inactive
max response (KB-3-1): -12% (inactive) and 2.14% (inactive)
max response (NIH3T3 [2]): 0.988% (inactive) and 3.48% (inactive)
outcome (HACAT [3]): inactive
outcome (HEK293T [6]): inactive
Potency (MCC-13): inactive
Potency (MKL-1): inactive
Potency (MKL-2): inactive
Potency (UISO): inactive
Potency (WaGa): inactive
Potency (C33A): inactive
Potency (CAOV3): inactive
Potency (CASKI): inactive
Potency (Es-2): inactive
Potency (HeLa): inactive
Potency (Hek293T [5]): inactive
Potency (JEG-3): inactive

NCCCC(N)(C(=O)O)C(F)F (stereo not given)
max response (HEK293): -1.85% (inactive) and -25.2% (inactive)
max response (HaCat [1]): -8.41% (inactive)
outcome (HaCat [1]): inactive
max response (KB-3-1): -4.94% (inactive) and 7.79% (inactive)
max response (NIH3T3 [2]): -17.4% (inactive)
outcome (HACAT [3]): inactive
Potency (MCC-13): inactive
Potency (MCC-26): inactive
Potency (MKL-1): inactive
Potency (MKL-2): inactive
Potency (UISO): inactive
Potency (WaGa): inactive
Potency (C33A): inactive
Potency (CAOV3): inactive
Potency (CASKI): inactive
Potency (Es-2): inactive
Potency (HeLa): inactive
Potency (Hek293T [5]): inactive
Potency (JEG-3): inactive
